# Assay results from PubChem BioAssay AID2315 (National Center for Advancing Translational Sciences (NCATS), 2010).
# Out of some 290,000 compounds screened, about 27,000 (9.3%) were called active. This is one part of a sample in which actives are shown more often than they occur. Values without a mark were called inactive. Rule as the data show it: active = inhibition mostly above about 28% (no sharp cut-off); inactive = mostly below about 43%. Where a SMILES comes first, the peptide text is derived from it. [ ]: non-standard residue; d: D form. The star is where a group is joined. PhAc = O=C(Cc1ccccc1)*
# Assay: A qHTS for Small Molecule Inhibitors of Shiga Toxin; also: 0% is about no effect
# Details: Vero cells, Shiga toxin protein synthesis inhibition reporter; at 38.7 µM, stronger effect = higher value
row,Compound,inhibition
1,COc1cc(-c2c(-c3ccc4c(c3)OCO4)noc2C)ccc1F,48.8% (active)
2,Cc1ccc(-c2csc(NC(=O)Cn3[nH]c(=O)c4ccccc4c3=O)n2)cc1,42.6%
3,Cc1ccccc1-n1cc(CNC(=O)C2CCC(=O)N(C3CC3)C2)cn1 (stereo unspecified),21.3%
4,O=C(N/C(=C/c1ccc(Cl)cc1)C(=O)N1CCCCC1)c1ccco1,5.11%
5,Cc1ccc(OCC(=O)Nc2ccc(S(=O)(=O)Nc3ccccn3)cc2)cc1,2.76%
6,COc1ccc(N2CCN(C(=O)CSc3nnc4ncccn34)CC2)cc1,-8.3%
7,Cc1ccc(OCCCC(=O)NC(C)c2ccccc2)c(C)c1 (stereo unspecified),7.36%
8,Cc1noc(C)c1-c1ccc2ncnc(NCc3ccc4[nH]ccc4c3)c2c1,70.1% (active)
9,CSc1nc2ccc(NC(=O)c3c(F)cccc3F)cc2s1,90.3% (active)
10,COc1ccc(NC(=O)Cn2ncn3c(cc4ccccc43)c2=O)c(OC)c1OC,-6.32%
11,COc1cc(C(C(=O)NC2CCCC2)N(C(=O)c2ccco2)c2ccccc2C(C)=O)cc(OC)c1OC (stereo unspecified),-3.47%
12,CC1CCCCC1NC(=O)/C(C#N)=C/C=C/c1ccccc1[N+](=O)[O-] (stereo unspecified),52.2% (active)
13,Cc1c(C(=O)NC2CCCCC2)oc2ccccc12,60.6%
14,CC(C)C[C@@H](NC(=O)[C@H]1CCCN1C(=O)Cc1ccccc1)C(N)=O (PhAc-[dP]-[dL]-NH2),6.07%
15,O=[N+]([O-])c1cccc(C2=NCCS2)c1,8.55%
16,O=C(COC(=O)Cn1cnc2ccccc21)Nc1cccc2c1C(=O)c1ccccc1C2=O,-13.5%
17,Cc1c(C)n(Cc2ccc(Cl)cc2)c2ccc(C(=O)NCCCN3CCOCC3)cc12,-12.7%
18,O=C(COc1ccccc1[N+](=O)[O-])NC1CC1,19.4%
19,CCC1C(=O)NCCN1C(=O)c1ccc2nc(Cc3ccc(OC)cc3)oc2c1 (stereo unspecified),3.17%
20,COc1ccc(N2CCN(C(=S)Nc3ccc(S(N)(=O)=O)cc3)CC2)cc1,-17.7%
21,COc1ccc(OC)c(NC(=O)c2ccc3c(c2)C(=O)N(c2ccc(OC(C)=O)cc2)C3=O)c1,-4.38%
22,COc1ccccc1Nc1nc(N)nc(CSC(=S)N2CCOCC2)n1,68.3%
23,Cc1cccc(CN2CCC(n3nccc3NC(=O)c3ccccc3C)CC2)n1,-8.84%
24,Cn1c(CCN2CCCC2)nc2cc(NS(=O)(=O)c3ccccc3)ccc21,0.447%

row,Compound,inhibition
1,Cc1ccc(OCCOCCOc2ccc(Br)cc2/C=N\NC(=O)c2ccncc2)cc1,-5.78%
2,Nc1nc(Nc2ccccc2F)nc(NC2CCCCC2)c1[N+](=O)[O-],2.97%
3,O=C(COC(=O)c1ccc(Cl)nc1)NCc1cccs1,-3.54%
4,S=C(NCc1ccc2c(c1)OCO2)NCc1ccco1,53.2%
5,O=C(NCc1cccc(CNC(=O)Nc2cccc(O)c2)c1)Nc1cccc(O)c1,17.1%
6,O=C1C(=O)N(CCCN2CCOCC2)C(c2ccc([N+](=O)[O-])cc2)/C1=C(\O)c1ccc2c(c1)OCCO2 (stereo unspecified),22.5%
7,O=C(Nc1ccc(C(=O)NCc2ccccc2Cl)cc1)C1=CSCCO1,47.1% (active)
8,Cc1nc2ccc(C(=O)N(C)CC3CCCN(CCc4ccc(Cl)cc4)C3)cc2[nH]1 (stereo unspecified),-8.28%
9,COc1ccccc1N1CCC(N2CCN(CC(C)(C)C)C(CCO)C2)CC1 (stereo unspecified),-5.66%
10,COc1ccc(Cc2cc(-c3ccc(F)cc3)n[nH]c2=O)cc1,41.9% (active)
11,CCC(CC)c1nnc(NC(=O)/C=C/c2ccco2)s1,20%
12,COc1cccc(CNS(=O)(=O)c2cc3c(cc2C)n(C)c(=O)c(=O)n3C)c1,-2.17%
13,Cc1cccc(N2C(=O)SC(SC(=Nc3ccccc3)Nc3ccccc3)C2=O)c1 (stereo unspecified),83.9% (active)
14,O=C(NCc1nnc(SCC(=O)N2CCCCCC2)o1)c1ccc(F)cc1,-3.11%
15,COc1ccc(CNC(=O)/C(C#N)=C/c2cccc(OC)c2OC)cc1,-10.4%
16,CCOC(=O)C1CN(S(=O)(=O)c2ccc(OC)cc2)c2cc(Cl)ccc2O1 (stereo unspecified),-12.8%
17,Nc1nnnn1/N=C/c1cccs1,-9.54%
18,COc1cccc(C(=O)Nc2ccc(N3CCCC3)cc2)c1,47.9% (active)
19,CC(C)CC(=O)N/C(N)=N/c1nc2ccccc2s1,61.6% (active)
20,Cc1ccc(N2CC(C(=O)Nc3ccc(S(=O)(=O)N4CCCC4)cc3)CC2=O)cc1C (stereo unspecified),-5.32%
21,Cc1cccc(C(=O)Nc2ccccc2N2CCN(c3ccc(F)cc3)CC2)c1,-3.83%
22,Cn1sc(=O)c2cc(S(=O)(=O)NC3CC3)ccc21,-7.9%
23,CCOC(=O)c1ccc(NC(=O)CCn2c(=O)oc3ccccc32)cc1,-8.48%
24,Cc1cc(/C=N/Nc2ccc([N+](=O)[O-])cn2)c(C)n1-c1cccc(C(=O)O)c1,81.9% (active)

row,Compound,inhibition
1,CCOC(=O)N1CCN(C(=O)CSc2ccc(Cl)cc2)CC1,93.2% (active)
2,CCCCc1nc(SCC(=O)Nc2nnc(C(C)C)s2)n[nH]1,24%
3,O=C(COc1ccc(Cl)cc1Cl)N/N=C/c1ccccn1,8.65%
4,O=C(NC1CCCC1)c1ccc(Br)s1,30.7%
5,CC(=O)N1CCOc2ccc(S(=O)(=O)N3CCC(C(=O)Nc4ccccc4F)CC3)cc21,-3.81%
6,CCS(=O)(=O)c1ccc2oc(SCC(=O)N3c4ccccc4CC3C)nc2c1 (stereo unspecified),-14.6%
7,CCCOc1ccc(NC(=O)C2CCCNC2=O)cc1 (stereo unspecified),25.7%
8,CCOc1ccccc1/C=N/NC(=O)CNC(=O)COc1ccccc1,11.6%
9,CCCn1cc(S(=O)(=O)c2ccc(C)cc2)c(=O)c2cc(OCC)ccc21,3.51%
10,Cc1cc(=O)oc2c(C)c(OCC(=O)NCCN3CCOCC3)ccc12,-1.86%
11,Cc1c(CC(=O)N2CCN(C(=O)C3COc4ccccc4O3)CC2)c(=O)oc2c(O)c(O)ccc12 (stereo unspecified),6.52%
12,CCOC(=O)c1c(-c2ccc(-c3ccccc3)cc2)csc1NC(=O)CCC(=O)O,-3.4%
13,O=C(c1ccccc1)N1N=C(c2ccccc2O)CC1c1ccc(Br)cc1 (stereo unspecified),10.4%
14,Cc1ccc(-n2ncc3c2CC(C)(C)CC3NC(=O)Cc2c(C)noc2C)cc1 (stereo unspecified),-6.91%
15,COc1ccc(C(=O)Cc2cnn(-c3ccccc3)c2)c(O)c1,104% (active)
16,CCc1ccc(NC(=O)CS(=O)CC(=O)N2CCN(c3ccccc3F)CC2)cc1 (stereo unspecified),9.39%
17,COc1ccc(S(=O)(=O)Nc2c(C)n(C)n(-c3ccccc3)c2=O)cc1,1.34%
18,Cc1nc2nc[nH]n2c(=O)c1C/C=C/c1ccccc1,-3.93%
19,COc1ccc(C)cc1N(C(=O)Cn1nnc(-c2ccc(C)o2)n1)C(C(=O)NC1CCCC1)c1ccncc1 (stereo unspecified),-2.11%
20,CCN(CC)C(=O)c1sc2nc(-c3ccccc3)ccc2c1N,165% (active)
21,Cc1ccc(NS(=O)(=O)c2ccc(C(C)(C)C)cc2)cn1,1.36%
22,c1ccc2sc(C3CCCNC3)nc2c1 (stereo unspecified),69.9% (active)
23,Cc1cccc(NS(=O)(=O)c2ccc([N+](=O)[O-])cc2)n1,12.1%
24,COCCCNS(=O)(=O)c1cccc(S(=O)(=O)c2cccc(S(=O)(=O)NCCCOC)c2)c1,-4.92%

row,Compound,inhibition
1,O=C(Nc1cccnc1Cl)c1cc(-c2cccc(Cl)c2)on1,-1.68%
2,O=c1c2c(-c3ccccc3)ccnc2[nH]n1-c1ccccc1,38.7%
3,COc1ccc(-c2nonc2NC(=O)c2oc3ccc(F)cc3c2C)cc1OC,-3.6%
4,Cc1ccc2[nH]cc(CCNC(=O)C3CCCCC3)c2c1,-0.198%
5,CCc1c(C)c2ccc(OC3CCCCC3=O)cc2oc1=O (stereo unspecified),28%
6,CC1CN(C(=S)Nc2ccc(Br)cc2Cl)CC(C)O1 (stereo unspecified),-7.71%
7,C/C(CC(=O)Nc1ccc(Cl)cc1)=N\NC(=O)C(=O)NCCO,12%
8,CSc1nccc(NC(=O)c2ccc(C(C)(C)C)cc2)n1,71.6% (active)
9,Cc1ccccc1C(=O)Nc1ccc(N2CCCCCC2)cc1,36.6%
10,Cc1ccc(Nc2nc(N)nc(CSc3nnc(C)s3)n2)cc1,97.7% (active)
11,O=C(N/N=C/c1c(Cl)[nH]c2ccccc12)c1sc2ccccc2c1Cl,-0.233%
12,CN1CCN(NC(=O)c2ccc(S(=O)(=O)N3CCCCCC3)cc2)CC1,-4.86%
13,CC(C)(CCl)C(=O)Nc1ccc(Sc2ccc(F)cc2)cc1,83% (active)
14,Cc1nc2cc(NC(=O)NCc3ccccc3)ccc2o1,44.8% (active)
15,c1ccc(CSCCc2ccncc2)cc1,-5.65%
16,Cc1nn(C)cc1S(=O)(=O)N1CCN(c2ccc(F)cc2)CC1,-28%
17,Cc1cccc(NC(=S)Nc2ccc(Br)cc2)c1,36.6%
18,Cc1ccc(C(=O)N2CC(=O)Nc3ccc(F)cc3C2c2ccc(F)cc2)cc1 (stereo unspecified),2.9%
19,Cc1ccc(NC(=O)c2cccnc2C(=O)Nc2ccc(C)cc2)cc1,20.9%
20,COc1ccc(S(=O)(=O)N2CCC(C(=O)N3CCCC3)CC2)cc1C,-7.97%
21,COc1cc(/C=N/n2c(C)n[nH]c2=S)ccc1OCc1ccccc1,-16.6% (active)
22,CC(C)(C)C(=O)OCc1nc(-c2ccc(O)c(O)c2)cs1,27.1%
23,Cc1ccc(CC2(O)CCN(CCOc3ccc(O)cc3)CC2)cc1,-5.63%
24,CCNC(=S)N(CCN(CC)CC)Cc1cc2cc3c(cc2[nH]c1=O)OCCO3,37.5%
